Measurements as given in PubChem BioAssay (NCI).
This is part of a sample that, as a whole, favours compounds with a hit. Of some 83,000 tested, about 20% had one in any assay.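 Step 1: grow cells in 96-well plates. Step 2: add test compound at a single concentration. Step 3: incubate 48 h. Step 4: record percent growth.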 The source made the active and inactive calls. Rule for the calls: active = growth percent below 10; inactive = the rest.

What follows are compounds tested on MCF7 breast (assay: NCI-60 one-dose screen, 48 h (100 = growth as untreated, 0 = no growth, -100 = all killed)). Conditions: 10 µM unless noted.
For `COc1ccc(-c2cn(-c3cccc(C(=O)/C=C/c4ccc(O)c(OC)c4)c3)c(=O)[nH]2)cc1`, the growth was 15.2% (inactive). `COc1cc(Nc2ccnc3ccc(Br)cc23)cc(OC)c1OC` was tested, and the growth was 15.5% (inactive). `CN1CCN(Cc2ccc(NC(=O)c3cncc(C#Cc4ccc(N)nc4)c3)cc2C(F)(F)F)CC1` was tested, and the growth was 19.9% (inactive). With `COc1ccc(Sc2[nH]c(C=O)c3ccccc23)cc1` the growth was 57.8% (inactive). In the case of `COCCOCCOCc1n(Cc2ccc3ccccc3n2)c2ccccc2[n+]1Cc1ccc2ccccc2c1`, the growth is reported as 4.87% (active). With `COc1ccc(C2C3CCc4ccccc4C3=NN2C(=O)c2cc(OC)c(OC)c(OC)c2)cc1O` (stereo unspecified) the growth was 95.8% (inactive). `O=c1[nH]cnc2nc[nH]c12` was tested, and the growth was 95.4% (inactive). `CC(=O)O[C@H]1[C@H](CC#CC#CC[C@@H]2C[C@]3(C)[C@H]4CC=C5[C@H]6[C@@H](C)[C@H](C)CC[C@]6(C(=O)NCCN(CCN)CCN)CC[C@@]5(C)[C@]4(C)CC[C@H]3C(C)(C)[C@H]2OC(C)=O)C[C@]2(C)[C@H]3CC=C4[C@H]5[C@@H](C)[C@H](C)CC[C@]5(C(=O)NCCN(CCN)CCN)CC[C@@]4(C)[C@]3(C)CC[C@H]2C1(C)C` was tested, and the growth was -0.0516% (active). With `Fc1ccc2nc(-c3ccc(-c4noc(-c5ccc(Cl)cc5)n4)cc3)[nH]c2c1` the growth was 105% (inactive). In the case of `OC(c1cc(-c2ccc(C(F)(F)F)cc2)nc(-c2ccc(C(F)(F)F)cc2)c1)C1CCCCN1` (stereo unspecified), the growth is reported as -80.8% (active). For `CC1(C)C(N(O)C(=O)Nc2ccc(Cl)cc2)N(c2ccc(Cl)cc2)C(=O)N1CC(=O)N/N=C/C=C/c1ccc([N+](=O)[O-])o1` (stereo unspecified), the growth was 7.37% (active). With `Cc1cc(N=Nc2ccc(-c3ccc(N=Nc4ccc(O)c(C(=O)O)c4)cc3)cc2)c(N)c(N=Nc2ccc(C(=O)O)cc2)c1N` the growth was 97.6% (inactive). In the case of `NC(N)=N/N=C\c1cccc(OCc2ccccc2)c1`, the growth is reported as 47.2% (inactive). In the case of `CNC(=O)c1ccccc1Sc1ccc2c(/C=C/c3ccccn3)n[nH]c2c1`, the growth is reported as 35.2% (inactive). In the case of `CC(=O)c1c(C)nc(-c2cc(C)cc(Cl)c2)nc1-c1cccc(Oc2ccccc2)c1`, the growth is reported as 43.5% (inactive). In the case of `CCN(CC)Cc1cc(Nc2nc(NC3CCC(N(C)C)CC3)c3ccccc3n2)ccc1OC` (stereo unspecified), the growth is reported as 40.1% (inactive). In the case of `Cc1nc2c(-c3cnc(N)nc3)nc(N3CCOCC3)nc2n1C(C)C`, the growth is reported as 9.9% (active). `C[C@@H]1C[C@H](N)C[C@H](c2ccncc2NC(=O)c2ccc(F)c(-c3c(F)cccc3F)n2)C1` was tested, and the growth was 40.2% (inactive). In the case of `Nc1nonc1-c1nc2ccccc2n1Cc1ccc(F)cc1`, the growth is reported as 28.4% (inactive). `C=CC[C@]1(O)CC[C@H]2[C@@H]3CCc4cc(O)ccc4[C@H]3CC[C@@]21C` was tested, and the growth was 116% (inactive). With `[Ag].[Ag].[NH-]S(=O)(=O)c1ccc(N=Nc2cc(N=Nc3ccc(S([NH-])(=O)=O)cc3)c3c(NC(=O)C(Cl)Cl)cccc3c2OC(=O)C(Cl)Cl)cc1.[c-]1nccs1.[c-]1nccs1` the growth was 50.8% (inactive). For `CCCCCCCCCCCCCCC(C(=O)OCC)C(=O)OCC`, the growth was 98.5% (inactive). With `CN(C)c1ccc(C(c2ccccc2)c2ccc(N(C)C)cc2)cc1` the growth was 90.3% (inactive). In the case of `Cc1n(Cc2ccc3ccccc3n2)cc[n+]1Cc1ccc2ccccc2c1`, the growth is reported as 4.65% (active). `FC(F)(F)c1ccc(/C=N/Nc2nnc3n2N=C(c2ccc(Cl)cc2)CS3)cc1` was tested, and the growth was 61.2% (inactive). `CS(=O)(=O)Nc1cc(-c2cc3ncc(C#N)c(Nc4ccc(Oc5ccccc5)c(Cl)c4)c3s2)cnc1Cl` was tested, and the growth was 26.5% (inactive). For `Cc1cc(C)c2c(n1)sc1c(Nc3ccc(O)cc3)ncnc12`, the growth was 20.3% (inactive). With `c1ccc(C2=Nc3ccccc3SC2)cc1` the growth was 86.4% (inactive). With `COc1cc2c(cc1OCCCOc1cc3c(cc1OC)C(=O)N1CCC[C@H]1C=N3)C=CC(C)(C)O2` the growth was 39.3% (inactive). `O=[N+]([O-])c1cccc(N=C(Nc2cccc([N+](=O)[O-])c2)c2ccccc2)c1` was tested, and the growth was 68.9% (inactive). For `C=CCn1c(C)nc2cc(Nc3nc(N4CCOCC4)nc4nc[nH]c34)ccc21`, the growth was 86.5% (inactive). In the case of `C=C1NC(=O)C(C(C)CC)NC(=O)C2CSCC(NC(=O)CCC(=O)O)C(=O)NC(Cc3ccccc3)C(=O)NC(C)C(=O)NC(CC(C)CC)C(=O)NC(C(=O)NC(Cc3ccccc3)C(=O)N3CCCC3C(=O)N2)C(C)OC(=O)C(CO)NC(=O)C(C(O)COC)N(C)C(=O)C(C(C)C)NC(=O)C(CC(C)CC)NC1=O` (stereo unspecified), the growth is reported as 16.9% [6 µM] (inactive). In the case of `COc1ccc(-c2nc(-c3cc(OC)cc(OC)c3)[nH]c2-c2ccc(OC)cc2)cc1`, the growth is reported as 34.9% (inactive). In the case of `N#Cc1nc(-c2cccc(Br)c2)cc(-c2ccc(Nc3nc(N4CCCCC4)nc(N4CCCCC4)n3)cc2)c1N`, the growth is reported as 6.98% (active). With `NC(N)=N/N=C\c1ccc(OCc2ccccc2)cc1` the growth was 17.3% (inactive). In the case of `COS(=O)(=O)CCN(CCOS(C)(=O)=O)S(C)(=O)=O`, the growth is reported as 96% (inactive).
